# Source: PubChem BioAssay (EPA / NIEHS)
# Values joined by “and” are separate entries in the source; they are usually repeats but may differ in a detail not shown here. Equal entries are not always repeated. Records with an inconclusive call do not appear. More than one record can exist for a structure, and the calls need not agree. Active and inactive are the calls of the source. Rule for the calls, unless noted: active = hit-call score of the fitted dose curve at least 0.9, where 1 is the maximum; inactive = score below 0.9.
# Experiments:
# [1] = CCTE_Mundy_HCI_Cortical_NOG_BPCount: CCTE's Neurite Outgrowth Assay in rat cortical cells for Branch Point Count, Mundy Lab (AID 2284237);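 for AC50: branch points counted about two days after chemical exposure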
# How it was run: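 Measured 50.33 h after dosing, this morphology endpoint uses rat primary cortical cultures labelled for betaIII-tubulin. Branch points are quantified by high-content imaging, with DMSO as negative control and baseline.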
# [2] = CCTE_Mundy_HCI_hNP1_Casp3_7: CCTE's Caspase-Glo 3/7 Assay in human neuroprogenitor cells for Apoptosis, Mundy Lab (AID 2284240)
# How it was run: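 Neuroepithelial-lineage stem cells from WA09 embryonic cells were treated with chemicals after 40–44 h of culture. Twenty-four hours later, caspase-3/7 activation was detected luminescently after a 30 min room-temperature reagent step, with DMSO as baseline.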
# [3] = CCTE_Mundy_HCI_hNP1_CellTiter: CCTE's Cell Titer-Glo 2 Assay in human neuroprogenitor cells for Viability, Mundy Lab (AID 2284241; active = hit-call score of the fitted dose curve at least 0.9, where 1 is the maximum)
# How it was run: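 Measures ATP content in human neural progenitors derived from WA09 embryonic cells. Read-out at 26.5 hours after dosing, with DMSO serving as the negative control and baseline.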
# [4] = CCTE_Mundy_HCI_Cortical_Synap_Neur_Matur_NeuronCount: CCTE's Synaptogenesis and Neurite Maturation Assay in rat cortical cells for Neuron Count, Mundy Lab (AID 2284242; active = hit-call score of the fitted dose curve at least 0.9, where 1 is the maximum)
# How it was run: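 Rat cortical cultures; AraC DIV 5; chemical dosing + media change DIV 7 to DIV 12 (288.33 h readout). Fix, Hoechst, anti-MAP2/anti-synaptophysin immunostain; HCI neuron count vs DMSO baseline.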
# [5] = read-out: Collagen I, COL1A1 (gene 1277); assay: BSK_MyoF_CollagenI: BioMAP Diversity Plus: MyoF Assay for Collagen I Biomarker Activity (AID 2284238); conditions: primary human lung fibroblasts
# How it was run: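 ELISA readout of Collagen I after 24 h chemical treatment of primary human lung fibroblast cultures; gain of signal scored relative to DMSO vehicle baseline.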
# [6] = read-out: Collagen III, COL3A1 (gene 1281); assay: BSK_MyoF_CollagenIII: BioMAP Diversity Plus: MyoF Assay for Collagen III Biomarker Activity (AID 2284239); conditions: primary human lung fibroblasts
# How it was run: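 Lung fibroblast culture; 24 h compound exposure; collagen III by ELISA; gain-of-signal fit vs DMSO baseline.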
# [7] = read-out: Interleukin 17F (IL17F), IL17F (gene 112744); assay: BSK_BT_xIL17F: BioMAP Diversity Plus: BT Assay for Interleukin 17F (IL17F) Biomarker Activity (AID 2284243); conditions: primary human B cells with PBMC
# How it was run: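 Secreted IL-17F, read on LumineX xMAP beads, was taken as the endpoint. Cultures combined human B cells and peripheral blood mononuclear cells, sampled 24 hours after dosing, with DMSO serving as negative control.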
# [8] = read-out: Actin alpha 1 (ACTA1), ACTA1 (gene 58); assay: BSK_MyoF_ACTA1: BioMAP Diversity Plus: MyoF Assay for Actin alpha 1 (ACTA1) Biomarker Activity (AID 2284244); conditions: primary human lung fibroblasts
# How it was run: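 ELISA read-out of a-SMA in primary human lung fibroblast cultures, 24 h post-dosing. Activity scored in the positive direction versus DMSO baseline.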
# [9] = read-out: Interleukin 2 (IL2), IL2 (gene 3558); assay: BSK_BT_xIL2: BioMAP Diversity Plus: BT Assay for Interleukin 2 (IL2) Biomarker Activity (AID 2284245); conditions: primary human B cells with PBMC
# How it was run: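 Readout: supernatant IL-2 via Luminex xMAP after 24 h chemical dosing of a B cell/PBMC primary human co-culture. DMSO serves as negative control and baseline; increases in signal were fitted.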
# [10] = read-out: Basic fibroblast growth factor (bFGF), FGF2 (gene 2247); assay: BSK_MyoF_bFGF: BioMAP Diversity Plus: MyoF Assay for Basic fibroblast growth factor (bFGF) Biomarker Activity (AID 2284246); conditions: primary human lung fibroblasts
# How it was run: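 Primary human lung fibroblast culture, 24 h compound exposure; ELISA read-out of bFGF. Positive-direction fit vs DMSO baseline. Cytotoxicity: SRB stain (0.1% SRB, 10% TCA fixation, 560 nm) in parallel wells.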
# [11] = read-out: Collagen IV, COL4A1 (gene 1282); assay: BSK_MyoF_CollagenIV: BioMAP Diversity Plus: MyoF Assay for Collagen IV Biomarker Activity (AID 2284247); conditions: primary human lung fibroblasts
# How it was run: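 ELISA read-out of Collagen IV in lung fibroblast cultures, 24 h post-dosing; gain of signal relative to DMSO vehicle baseline defines activity.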
# [12] = read-out: Monokine induced gamma interferon (MIG), CXCL9 (gene 4283); assay: BSK_KF3CT_MIG: BioMAP Diversity Plus: KF3CT Assay for Monokine induced gamma interferon (MIG) Biomarker Activity (AID 2284248); conditions: primary human keratinocytes with fibroblasts
# How it was run: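 ELISA read-out of MIG after 24 h chemical exposure of human skin primary co-culture (keratinocytes, foreskin fibroblasts). Gain of signal relative to DMSO negative control was analysed.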
# [13] = read-out: Vascular cell adhesion molecule 1 (VCAM1), VCAM1 (gene 7412); assay: BSK_BF4T_VCAM1: BioMAP Diversity Plus: BF4T Assay for Vascular cell adhesion molecule 1 (VCAM1) Biomarker Activity (AID 2284249); conditions: primary human bronchial epithelial cells with fibroblasts
# How it was run: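 Cell-surface VCAM-1 quantified by ELISA after 24 h chemical exposure of human bronchial epithelial/dermal fibroblast co-cultures, with SRB staining in parallel wells for cytotoxicity; DMSO baseline, positive-direction fitting.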
# [14] = read-out: Collagen I, COL1A1 (gene 1277); assay: BSK_hDFCGF_CollagenI: BioMAP Diversity Plus: hDFCGF Assay for Collagen I Biomarker Activity (AID 2284250); conditions: primary human foreskin fibroblasts
# How it was run: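 ELISA read-out of Collagen I in human dermal foreskin fibroblast cultures, 24 h after dosing. Gain of signal versus DMSO vehicle defines activity.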
# [15] = read-out: Interferon-inducible T-cell alpha chemoattractant (ITAC), CXCL11 (gene 6373); assay: BSK_hDFCGF_ITAC: BioMAP Diversity Plus: hDFCGF Assay for Interferon-inducible T-cell alpha chemoattractant (ITAC) Biomarker Activity (AID 2284251); conditions: primary human foreskin fibroblasts
# How it was run: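 Chemical dosing of primary human foreskin fibroblast cultures preceded ELISA measurement of I-TAC at 24 h. Response was analysed in the positive direction using DMSO as baseline, while parallel SRB staining measured cytotoxicity.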
# [16] = read-out: Plasminogen activator inhibitor-1 (PAI1), SERPINE1 (gene 5054); assay: BSK_KF3CT_PAI1: BioMAP Diversity Plus: KF3CT Assay for Plasminogen activator inhibitor-1 (PAI1) Biomarker Activity (AID 2284252); conditions: primary human keratinocytes with fibroblasts
# How it was run: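 Keratinocyte + dermal fibroblast co-culture (human primary); 24 h post-dose; PAI-1 by ELISA; gain-of-signal fit vs DMSO control.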
# [17] = read-out: Monocyte Chemoattractant Protein-1 (MCP1), CCL2 (gene 6347); assay: BSK_IMphg_MCP1: BioMAP Diversity Plus: IMphg Assay for Monocyte Chemoattractant Protein-1 (MCP1) Biomarker Activity (AID 2284253); conditions: primary human endothelial cells with macrophages
# How it was run: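 ELISA readout of MCP-1 at 24 hours in IMphg co-cultures of venular endothelial cells and macrophages, normalised to DMSO; parallel cultures stained with sulforhodamine B for overt cytotoxicity.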
# [18] = read-out: Interleukin-8 (IL8), CXCL8 (gene 3576); assay: BSK_KF3CT_IL8: BioMAP Diversity Plus: KF3CT Assay for Interleukin-8 (IL8) Biomarker Activity (AID 2284254); conditions: primary human keratinocytes with fibroblasts
# How it was run: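 IL-8 read-out: ELISA, 24 h post-dose, human skin primary co-culture (keratinocytes + foreskin fibroblasts). DMSO = baseline; positive-direction fit.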
# [19] = read-out: Macrophage Inflammatory Protein-1 Alpha (MIP1a), CCL3 (gene 6348); assay: BSK_IMphg_MIP1a: BioMAP Diversity Plus: IMphg Assay for Macrophage Inflammatory Protein-1 Alpha (MIP1a) Biomarker Activity (AID 2284255); conditions: primary human endothelial cells with macrophages
# How it was run: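 MIP-1a protein levels were quantified by ELISA after 24 h treatment of human endothelial cell–macrophage co-cultures, compared with DMSO. Parallel cultures were fixed with TCA and stained with 0.1% SRB to gauge overt cytotoxicity.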
# [20] = read-out: Plasminogen activator inhibitor-1 (PAI1), SERPINE1 (gene 5054); assay: BSK_MyoF_PAI1: BioMAP Diversity Plus: MyoF Assay for Plasminogen activator inhibitor-1 (PAI1) Biomarker Activity (AID 2284256); conditions: primary human lung fibroblasts;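 note: PAI-1 protein level measured by ELISA in fibroblast cultures; PAI-1 read 24 h after compound addition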
# How it was run: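 MyoF lung fibroblasts, human primary; compound 24 h; PAI-1 ELISA; positive-direction fit vs DMSO baseline; parallel SRB total-protein staining for cytotoxicity.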
smiles,measurement,setting,value
O=C1CCC(N2C(=O)c3ccccc3C2=O)C(=O)N1 (stereo not drawn),outcome,[1],inactive
same,outcome,[2],inactive
same,outcome,[3],inactive
same,outcome,[4],inactive
Cn1cnc([N+](=O)[O-])c1Sc1ncnc2nc[nH]c12,outcome,[5],inactive
same,outcome,[6],inactive
same,outcome,[7],inactive
same,AC50,[8],0.254 µM (active)
same,outcome,[8],inactive
same,AC50,[9],9.43 µM (active) and 12.6 µM (active)
same,outcome,[10],inactive
same,outcome,[11],inactive
same,outcome,[12],inactive
same,AC50,[13],12.6 µM (active)
same,outcome,[13],inactive
same,outcome,[14],inactive
same,AC50,[15],3.66 µM (active) and 12.6 µM (active)
same,outcome,[16],inactive
same,outcome,[17],inactive
same,outcome,[18],inactive
same,AC50,[19],12.2 µM (active)
same,outcome,[19],inactive
same,outcome,[20],inactive
O=P(OC(CCl)CCl)(OC(CCl)CCl)OC(CCl)CCl,AC50,[1],20.8 µM (active)
same,outcome,[2],inactive
same,outcome,[4],inactive
NC(=O)NO,outcome,[1],inactive
same,outcome,[2],inactive
same,outcome,[3],inactive
same,outcome,[4],inactive
Cn1c(=O)c2c(ncn2C)n(C)c1=O,outcome,[1],inactive
same,outcome,[2],inactive
same,outcome,[3],inactive
same,outcome,[4],inactive
CC[C@H]1OC(=O)[C@H](C)[C@@H](O[C@H]2C[C@@](C)(OC)[C@@H](O)[C@H](C)O2)[C@H](C)[C@@H](O[C@@H]2O[C@H](C)C[C@H](N(C)C)[C@H]2O)[C@](C)(O)C[C@@H](C)C(=O)[C@H](C)[C@@H](O)[C@]1(C)O,outcome,[1],inactive
same,outcome,[2],inactive
same,outcome,[3],inactive
same,outcome,[4],inactive
